# Rows were chosen to be rich in hits. Some 11% of all compounds tested hit in one or more screens of this group.
# JMJD2E inh: qHTS Assay for Inhibitors of Human Jumonji Domain Containing 2E (JMJD2E); Lysine-specific demethylase 4E (Homo sapiens), B2RXH2; JMJD2E catalytic domain, FDH-coupled NADH fluorescence (FDH is formaldehyde dehydrogenase); Potency, µM (titrated, usually from 57.1 µM), for the others: at the highest dose activity change, negative = inhibition, most hits filed as inhibitors; actives 1.6% (n = 230,000);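 further: potency means the concentration at half of the fitted maximal effect; 0% = wells with enzyme and -100% = buffer wells without enzyme; nearly all actives have a fitted effect of over 50% in size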
# Target sequence (B2RXH2 1-337 limits assumed): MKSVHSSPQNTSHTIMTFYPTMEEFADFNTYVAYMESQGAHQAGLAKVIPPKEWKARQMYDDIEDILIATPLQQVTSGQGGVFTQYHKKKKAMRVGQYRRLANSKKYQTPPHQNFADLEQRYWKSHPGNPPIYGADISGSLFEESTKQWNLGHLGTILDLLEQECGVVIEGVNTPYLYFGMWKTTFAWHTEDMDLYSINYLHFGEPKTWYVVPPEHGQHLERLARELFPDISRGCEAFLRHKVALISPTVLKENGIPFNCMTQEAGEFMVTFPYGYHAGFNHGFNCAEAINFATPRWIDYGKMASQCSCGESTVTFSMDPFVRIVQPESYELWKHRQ
# HPGD inh: qHTS Assay for Inhibitors of HPGD (15-Hydroxyprostaglandin Dehydrogenase). Potency, µM, for inactives: at the top dose activity change, negative = inhibition, hits mostly inhibitors. AID 894, 2007. actives 4.3% (n = 150,000). purified HPGD, NADH fluorescence kinetic, PGE2 substrate. 15-hydroxyprostaglandin dehydrogenase [NAD(+)] (Homo sapiens), P15428; further: potency means the concentration at half of the fitted maximal effect
# Target sequence (P15428 whole entry, looked up): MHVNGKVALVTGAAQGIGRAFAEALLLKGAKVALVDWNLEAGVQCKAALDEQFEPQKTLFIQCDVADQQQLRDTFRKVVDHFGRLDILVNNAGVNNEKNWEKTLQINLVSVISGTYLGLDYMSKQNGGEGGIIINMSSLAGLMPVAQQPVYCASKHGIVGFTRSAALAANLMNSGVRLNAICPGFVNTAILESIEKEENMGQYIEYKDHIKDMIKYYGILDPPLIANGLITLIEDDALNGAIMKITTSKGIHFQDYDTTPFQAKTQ
#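 NADH formation kinetics: reaction with 30 uM PGE2 and 1 mM NAD+ (final), 20 nM enzyme, Tris-HCl pH 8 with Tween 20, after 15 min compound preincubation at room temperature. Fluorescence change, last versus first of five reads.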
# PNC inhibitor: High Content Assay for Compounds that inhibit the Assembly of the Perinucleolar Compartment. PC3M PTB-GFP, PNC prevalence imaging, 16 h; hits give low values. activity change (PNC), negative = inhibition, % at 10 µM. actives 3.1% (n = 140,000). AID 2417, 2010;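 active means readout at or below -70, meaning at least 70% loss of cells showing the perinucleolar compartment, a nuclear body marking cancer cells; inconclusive means readout between -30 and a set limit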;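 further: plate controls were DMSO wells for no effect and camptothecin positive control wells for full effect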
#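 Read-out is percentage of cells bearing a perinucleolar compartment, from automated 20x imaging of fixed, Hoechst-stained PC3M PTB-GFP cells. Cells were seeded 4 h, then exposed 16 h to compound (23 nl of library stock) in duplicate plates.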
# ALDH1A1 block: qHTS Assay for Inhibitors of Aldehyde Dehydrogenase 1 (ALDH1A1); Aldehyde dehydrogenase 1A1 (Homo sapiens), P00352; Purified ALDH1A1, NADH fluorescence, propionaldehyde substrate; Potency, µM (doses to about 75.3 µM), inactives show top-dose activity, negative = inhibition, hits mostly inhibitors; actives 7.3% (n = 220,000); AID 1030, 2008;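 further: potency means the concentration at half of the fitted maximal effect; plate controls were no enzyme wells and a reference inhibitor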
# Active calls of the source: *; ? = inconclusive; / = not tested or not shown; [ ] = dose if it differs, or a comment. Unless noted, the call rests on the fitted dose curve; in most records, active means well fitted inhibition curve with a large enough effect (not every such curve was filed as active); inconclusive means small, poorly fitted or top-dose-only effect, or another doubt; inactive means no such curve, though single readings can be large or run the other way. Unless noted, on the % scale 0 is the no-effect control and ±100 the full control effect.
SMILES,JMJD2E inh,HPGD inh,PNC inhibitor,ALDH1A1 block
COC(=O)N1CCC2(CC1)CN(c1ccncc1)C2,/,-10%,/,9%
CCOc1ccc(OCCSc2nnnn2-c2ccccc2)cc1,0%,-13%,18,14µM*
CCOc1cc(/C=N/NC(=O)CN2CCOCC2)ccc1OCc1ccccc1,-8%,-18%,0,-4%
CC(C)(C)C(=O)Nc1cccc(-c2ncon2)c1,0%,/,/,13%
O=Cc1cn(-c2ccccc2)nc1-c1ccncc1,-3%,/,/,2.5µM*
N#CC(C#N)=C1C=C2C=C(N3CCOCC3)CCC2CC1 (centres undefined),-3%,/,/,3%
Cn1cccc1C(=O)N1CCC2(CCN(C(=O)Nc3cccc(F)c3)CC2)CC1,/,-1%,/,-2%
CC1=C(C(=O)Nc2ccccc2F)C(c2ccsc2)C2=C(CC(C)(C)CC2=O)N1 (centres undefined),?,?,-13,?
CC(=O)c1c(C)n(-c2ccccc2)c2ccc(O)cc12,7%,5µM*,6,-3%
Nn1c(SCc2cc([N+](=O)[O-])cc3c2OCOC3)nnc1-c1cccnc1,10%,/,/,0%
COc1ccc2cc(C(c3nnnn3C3CCCC3)N3CCOCC3)c3nnnn3c2c1 (centres undefined),-7%,/,/,-13%
Cc1ccc(NS(=O)(=O)c2cc(NC(=O)c3ccc4c(c3)NC(=O)CS4)ccc2C)c(C)c1,?,/,/,14µM*
Cc1ccnc(NC(=O)CCC(=O)N(CC(=O)NCCc2ccccc2)Cc2ccco2)c1,0%,-7%,4,7.9µM*
Cc1ccc(S(=O)(=O)CCSc2n[nH]c(=O)n2-c2ccccc2)cc1,9%,/,/,20µM*
CCCCCOCC1CC(C/C(C)=N/Nc2nc(-c3ccccc3)cs2)C(=O)O1 (centres undefined),0%,-6%,36,25µM*
CCCCCCN1C=CC=C/C1=C\C=C(C#N)C#N,-8%,/,/,/
COc1ccccc1NC(=S)N1CCC(C(=O)c2ccc(F)cc2)CC1,9%,/,/,5%
COc1ccc(NC(=S)N2CCC(C(=O)N3CCCCCC3)CC2)cc1,5%,-18%,-13,14µM*
COC(=O)CNC(=O)C(=O)OC,/,/,/,2%
O=C(O)CC(Cn1[nH]nnc1=S)c1ccccc1 (centres undefined),?,-27%,?,10µM*
COCCCn1c(-c2ccco2)nc2ccccc2c1=O,-4%,-3%,-13,22µM*
COc1cc(C2SCCCCCCCCCCSC(c3ccc(O)c(OC)c3)SCCCCCCCCCCS2)ccc1O (centres undefined),/,-3%,/,8%[13.5 µM]
COc1ccc2nc(SCC(=O)Nc3cc(C)on3)[nH]c2c1,1%,-11%,-97*,-5%
Cc1cccc(SCc2noc(C(=O)NCC3CCCO3)c2C(=O)O)c1 (centres undefined),-6%,-14%,-90*,4%
COc1ccc(C(=O)c2c[nH]c(C(=O)NCC3CCCO3)c2)cc1 (centres undefined),3%,2µM*,19,?
SMILES,JMJD2E inh,HPGD inh,PNC inhibitor,ALDH1A1 block
CCOC(=O)CC1C(=O)NCCN1S(=O)(=O)c1cc(Cl)c(Cl)cc1Cl (centres undefined),-1%,2%,-98*,-3%
CC(C)(C)c1ccc(/C([O-])=C(/C(=S)NCc2ccco2)[n+]2ccccc2)cc1,-8%,-22%,34,10µM*
COCCNC(=O)[C@H](C)/C=C/C(NC(=O)OCc1ccccc1)c1ccc(C(=O)OC)cc1 (some centres undefined),-11%,-13%,/,?
O=C(O)CC1(CC(=O)Nc2ccc(F)c(Cl)c2)CCCCC1,4%,/,/,4µM*
CCOC(=O)C1(Cc2ccccc2Cl)CCN(C(=O)CCn2ccnc2C)CC1,11%,/,/,-6%
O=C(CSC(=S)N1CCCCC1)Nc1nc(-c2ccccc2)c(-c2ccccc2)o1,2%,-14%,25,-13%
Cn1c(=O)c(C#N)c(-c2ccc(F)cc2)c2cc(C(=O)c3cc(Cl)cc(Cl)c3O)cnc21,-13%,/,/,/
CSc1nc(N)nc(SC2C=CCCC2)c1C#N (centres undefined),-1%,-19%,12,13µM*
O=C(CN1CCCCC1)N1CCCc2c1c(=O)oc1ccc(OCc3ccccc3)cc21,?,-17%,24,?
CN(C)CCC(=O)c1ccc2c(c1)OCO2,-21%,-17%,6,0.022µM*
O=C(Nc1nccs1)c1ccc(N2C(=O)C3CCCCC3C2=O)cc1 (centres undefined),6%,/,/,?
CCCCNC(=O)c1ccc(CNc2c(N3CCC(C(=O)OCC)CC3)c(=O)c2=O)cc1,0%,3.5µM*,?,?
C=CCc1cccc2ccc(=O)oc12,-5%,-8%,?,2%
S=C(c1ccc(-c2cccc(Cl)c2)o1)N1CCOCC1,-12%,22µM*,22,11µM*
COc1ccc(CN(C(=O)c2cnccn2)C(C(=O)NC(C)(C)C)c2cc(OC)c(OC)c(OC)c2)cc1 (centres undefined),-2%,-1%,-95*,-1%
O=C(NCC1CCCO1)c1ccc2c(c1)OCO2 (centres undefined),-6%,2µM*,54,0%
CC(C)OC(=O)c1ccc(NC(=O)c2cncc(Br)c2)cc1,?,/,/,18µM*
COc1cc2nc(C3CCC3)nc(N3CCN(c4ccccn4)CC3)c2cc1OC,?,-11%,4,8.9µM*
Cc1ccc(CN2C(=O)CCC2C(=O)NC2CCCC2)cc1 (centres undefined),11%,-9%,18,3%
CC(C)(C)NC(=O)COC(=O)c1ccc(Cl)cc1O,-23%,/,/,8%
Nc1ncnc2c1ncn2[C@H]1O[C@@H](C(=O)O)[C@@H](O)[C@H]1O,/,0%,/,7%[13.5 µM]
N#CCCN(Cc1cccnc1)C(=S)NC(=O)C1CC1,-1%,/,/,11%
C[C@H](NC(=O)/C(C#N)=C/c1ccc(O)c(O)c1)c1ccccc1,7.1µM*,6%,/,?
O=C(O)c1cn(-c2ccc(N3CCCC3)c(F)c2)c2c(F)c(F)c(F)cc2c1=O,?,/,/,16µM*
Cc1cc(=O)oc2cc(OCC(=O)N3CCCc4ccccc43)ccc12,?,?,-19,22µM*
SMILES,JMJD2E inh,HPGD inh,PNC inhibitor,ALDH1A1 block
Cc1cc(OCCCC(=O)N2CCCCC2)cc(C)c1Cl,-1%,7.9µM*,?,?
CN1CCN(c2nc(-c3ccoc3)nc3ccccc23)CC1,/,/,/,6%
O=C(COC(=O)CCC(=O)c1cccs1)Nc1cc(S(=O)(=O)N2CCOCC2)ccc1Cl,4%,-7%,-21,22µM*
CCOC(=O)c1c(C)[nH]c(=S)c(C#N)c1-c1ccc(Cl)cc1,3%,-16%,-108*,?
CNc1ccccc1C(C)(C)c1cc(-c2ccc(F)cc2)no1,3%,-16%,?,8%
CCOc1ccc(C(=O)NC(=S)Nc2ccc(N3CCC(C)CC3)cc2)cc1[N+](=O)[O-],4%,-30%,-119*,7.9µM*
NC(=S)N/N=C/c1ccc(-c2ccc([N+](=O)[O-])cc2)o1,-25%,/,/,0.89µM*

# Screening results (PubChem BioAssay)
